From PubChem BioAssay
SF-1 inh – inhibitors of human nuclear receptor SF-1 | Q13285 | CHO-K1 Gal4-SF-1 LBD luciferase reporter | inhibition, % at 10 µM | hit rate 0.55% among 65,000 | AID 525;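 active = inhibition above the mean inhibition of all tested compounds plus 3 SD, cut at about 48% in these data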;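 also: 0% = SF-1 transfected cells with DMSO and 100% = mock-transfected cells lacking SF-1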
Numbers without * were called inactive. Shown is part of a subset that was picked to be rich in hits.

SMILES	SF-1 inh
COc1ccccc1-n1c(-c2ccoc2)nc2ccccc2c1=O	4
CC12CCCCC1=[N+]([O-])CN2O (stereo unspecified)	-8
N[C@@H](Cc1c[nH]c2ccccc12)c1nnc(SCc2ccc(F)cc2)o1	8
COc1cc2nc(CN3CC=C(c4ccccc4)CC3)[nH]c(=O)c2cc1OC	88*
Cc1c2cnn(CC(=O)N3CCC4(CC3)OCCO4)c(=O)c2c(C)n1Cc1ccccc1F	1
O=C(c1cccs1)C1CN2CCC1CC2 (stereo unspecified)	-5
C=C1N2CCC(CC2)C1(O)c1ccccc1C (stereo unspecified)	-1
CCn1nc(-c2cccs2)nc2c(=O)n(C)c(=O)nc1-2	96*
Cc1cnn(C2CCN(C)CC2)c1N	-12
CCN(CC)CCN=Cc1c(O)n(CCC2=CCCCC2)c(=O)[nH]c1=O	11
